Assay results: PubChem BioAssay
“And” between values parts separate entries of the source, which are not always exact repeats. Identical values can stand only once.

These compounds were tested on Human papillomavirus type 1a E7 protein (residues 1-88) (assay: HPV1a E7 small-molecule binders, primary screen, biochemical, small-molecule microarray, residues 1-88, 635 nm (AID 1129)). Conditions: small-molecule microarray binding, fluorescence 635 nm; higher = more signal.
For `CCCCCN1CC=CC23O[C@@H]4C=CCCOC(=O)C4[C@H]2C(=O)N(C(C)CO)[C@@H]3C1=O` (stereo partly drawn), the composite z-score was -0.367 and -0.292.
With `COC(=O)[C@@]1(Cc2ccc(OC)cc2)[C@H]2c3cc(C(=O)N(C)C)n(Cc4ccc(O)c(OC)c4)c3C[C@H]2CN1C(=O)c1ccccc1` the composite z-score was 1.24 and 1.21.
`C=CCN(Cc1ccccc1)C(=O)C(c1cccs1)N(C(=O)/C=C\C(=O)O)c1ccc(CCO)cc1` (stereo not drawn) was tested, and the composite z-score was 0.285 and -0.623.
For `CCN1C(=O)[C@H]2[C@H]3[C@H](O)[C@H](O)CC(=NOC)[C@@H]3CC[C@H]2C1=O`, the composite z-score was -0.805.
`C[N+](C)(C)CCCCNC(=O)[C@@H]1C[C@@H]2C(=O)N[C@@H](CCCC[N+](C)(C)C)C(=O)N2[C@@H]1c1cccc(OCCO)c1` was tested, and the composite z-score was 0.905 and -0.426.
For `CO[C@H]1COC(=O)CC=C[C@H](C)[C@H](OC)COC(=O)[C@@H](C)COC(=O)CC=C[C@@H]1C`, the composite z-score was 0.151 and -0.833.
`Cc1cc2c(nc1C)CCCN2CC(O)CN1CCCc2nc(-c3ccc(Br)cc3)ccc21` (stereo not drawn) was tested, and the composite z-score was 1.15 and 1.16.
With `COC(=O)C1=C(C)N(Cc2ccccc2)C2=C(C(=O)c3ccccc3)[C@H](c3ccccc3)[C@@](O)(C(=O)OC)C(=O)N2[C@@H]1c1ccccc1` the composite z-score was 0.477 and 0.778.
With `C#CCN1C(/C=C/c2ccccc2)C(=O)OC[C@H]1c1ccccc1` (stereo partly drawn) the composite z-score was 0.455 and 0.0982.
`COC(=O)[C@@]1(Cc2ccccc2)[C@H]2c3cc(C(=O)N(C)C)n(Cc4ccc(C)c(F)c4F)c3C[C@H]2CN1C(=O)c1ccccc1` was tested, and the composite z-score was 1.24 and 1.25.
With `CCOC(=O)[C@@H]1CC2O[C@]23C[C@@H]1C(=O)N1CCC[C@@H]1[C@H]3O[Si](C)(C)C(C)(C)C` (stereo partly drawn) the composite z-score was -0.853 and 0.0436.
With `C=CCN(CCCCC)C(=O)C(c1cccs1)N(C(=O)/C=C\C(=O)O)c1ccc(CCO)cc1` (stereo not drawn) the composite z-score was -0.502 and -0.625.
With `CC(CO)N1C(=O)[C@@H]2C3C(=O)OCCC=C[C@H]3OC23C=CCN(c2ccc4ccccc4c2)C(=O)[C@@H]13` (stereo partly drawn) the composite z-score was -0.203 and -0.362.

These compounds were tested against Focal adhesion kinase 1 (Homo sapiens) (UniProt Q05397) (assay: small-molecule microarray binders of FAK, primary screen, biochemical, 635/667 nm fluorescence, BSA, DTT (AID 1130;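 note: composite of spot emission at 667 nm and signal to noise over triplicate slides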)). Conditions: PTK2 binding, 635 nm fluorescence, higher = more signal.
Focal adhesion kinase 1 (Homo sapiens), sequence (Q05397 whole entry, looked up): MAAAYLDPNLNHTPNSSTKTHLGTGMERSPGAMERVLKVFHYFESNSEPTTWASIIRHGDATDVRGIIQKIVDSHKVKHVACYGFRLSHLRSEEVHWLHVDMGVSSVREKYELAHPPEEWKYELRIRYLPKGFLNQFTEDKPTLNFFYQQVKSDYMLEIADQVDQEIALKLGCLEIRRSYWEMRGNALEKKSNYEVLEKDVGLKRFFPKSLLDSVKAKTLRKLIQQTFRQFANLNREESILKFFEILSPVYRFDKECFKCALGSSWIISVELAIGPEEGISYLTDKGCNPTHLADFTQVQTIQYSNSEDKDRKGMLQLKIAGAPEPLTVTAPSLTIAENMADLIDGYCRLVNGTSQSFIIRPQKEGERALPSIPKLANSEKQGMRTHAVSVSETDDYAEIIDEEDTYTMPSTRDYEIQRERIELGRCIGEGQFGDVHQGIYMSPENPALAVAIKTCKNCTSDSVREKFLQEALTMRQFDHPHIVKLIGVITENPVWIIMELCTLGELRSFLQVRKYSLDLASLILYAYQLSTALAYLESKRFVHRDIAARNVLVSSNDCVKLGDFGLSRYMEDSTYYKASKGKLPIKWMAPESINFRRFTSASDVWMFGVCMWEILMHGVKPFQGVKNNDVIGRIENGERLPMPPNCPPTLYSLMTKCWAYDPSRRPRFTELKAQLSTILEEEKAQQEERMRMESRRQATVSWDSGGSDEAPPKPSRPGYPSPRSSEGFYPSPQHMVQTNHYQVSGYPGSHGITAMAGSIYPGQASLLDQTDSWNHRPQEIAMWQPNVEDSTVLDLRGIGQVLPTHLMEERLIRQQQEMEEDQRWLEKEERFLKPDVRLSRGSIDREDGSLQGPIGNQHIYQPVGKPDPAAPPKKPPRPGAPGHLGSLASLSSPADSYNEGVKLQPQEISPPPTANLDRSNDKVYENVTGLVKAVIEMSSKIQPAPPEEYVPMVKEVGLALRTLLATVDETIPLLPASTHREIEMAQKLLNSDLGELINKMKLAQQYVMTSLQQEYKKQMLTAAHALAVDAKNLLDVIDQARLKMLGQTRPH
For `C=CCN(CCCC)C(=O)C(c1cccs1)N(CCOCCO)C(=O)/C=C\C(=O)O` (stereo not drawn), the composite z-score was -0.552 and 0.468.
In the case of `CC(C)[Si]1(C(C)C)OCc2cc(CCCc3cc4c(c(CCc5ccccc5)n3)[Si](C(C)C)(C(C)C)OC4)nc(CCc3ccccc3)c21`, the composite z-score is reported as -0.293 and -0.0124.
With `O=C1[C@H]2[C@H]3[C@H](O)[C@H](O)CC(=NOCc4ccccc4)[C@H]3CC[C@H]2C(=O)N1Cc1ccccc1` the composite z-score was -0.0933.
With `C=CCN(C(=O)C1N(CCOCCO)C(=O)C2C(C(=O)O)C3C=CC21O3)c1ccc(OC)cc1` (stereo not drawn) the composite z-score was 0.748 and -0.878.
`C=CCN(CCCCC)C(=O)C(c1cccs1)N(C(=O)/C=C\C(=O)O)c1c(Cl)cccc1CO` (stereo not drawn) was tested, and the composite z-score was -0.519 and -0.564.
In the case of `C=C[C@@H](OC)[C@H](O)c1ccc(OCCO)cc1`, the composite z-score is reported as 0.005 and -0.754.
Compound `CC(=O)OC[C@H]1O[C@H](C#CC(C)(C)C)C=C[C@@H]1OC(C)=O` has a composite z-score of 0.589.
For `C[N+](C)(C)CCCCCCNC(=O)[C@H]1C[C@H]2C(=O)N[C@@H](CCCC[N+](C)(C)C)C(=O)N2[C@H]1c1ccc(O)cc1`, the composite z-score was -0.391 and -0.0304.
For `COc1ccc(-c2ccc3c(n2)CCCN3CC(O)CN2CCCc3nc(-c4ccc(Br)cc4)ccc32)cc1` (stereo not drawn), the composite z-score was 0.665 and 0.748.
For `CC(CO)N1C(=O)[C@@H]2C3C(=O)OCCC=C[C@H]3OC23C=CCN(Cn2nnc4ccccc42)C(=O)[C@@H]13` (stereo partly drawn), the composite z-score was -0.244 and -0.0494.
For `C[C@@]1([C@@H](NC(=O)Cc2ccccc2)c2ccc(-c3ccccc3)cc2)C[C@H]1C1CCCCC1`, the composite z-score was 0.284 and 0.0485 and 0.83.
For `C=CCN(CCCC)C(=O)C(c1cccs1)N(C(=O)/C=C\C(=O)O)c1c(Cl)cccc1CO` (stereo not drawn), the composite z-score was -0.859 and 1.27.
With `C=C[C@@H](C)[C@@H](O)c1ccc(OCCO)cc1` the composite z-score was -0.467 and -1.08.
For `C=CCN(CCCCC)C(=O)C(c1cccs1)N(CCOCCO)C(=O)/C=C\C(=O)O` (stereo not drawn), the composite z-score was -0.759 and 0.926.
Compound `CC(C)CCN1CCc2nc(-c3ccccc3)c3c(c2C1)CO[C@@H](C)C3` has a composite z-score of 0.304.
With `C=CCN(CCCC)C(=O)C1N(c2ccc(CCO)cc2)C(=O)C2C(C(=O)O)C3C=CC21O3` (stereo not drawn) the composite z-score was -1.03 and 0.339.
For `C=C[C@H](OC)[C@@H](O)c1ccc(OCCO)cc1`, the composite z-score was -0.86 and 0.0202.
`C=C[C@H](C)[C@H](O)c1ccc(O)c2ccccc12` was tested, and the composite z-score was -0.0703 and -0.493.
With `COC(=O)C1=C(C)N(Cc2ccccc2)[C@]23O[C@](C(=O)OC)(C(=O)N2[C@@H]1c1ccccc1)[C@H]1C(=O)N(c2ccccc2)C(=O)[C@H]13` the composite z-score was 0.277 and 0.0443.
`CN1C(=O)C2CC=C([C@H]3Oc4ccccc4S(=O)(=O)N4CCC[C@@H]34)CC2C1=O` (stereo partly drawn) was tested, and the composite z-score was 0.285 and 0.14.
`CC(C)=NOC[C@@H](O)COCc1ccco1` showed a composite z-score of -0.395.
Work on `CCOC(=O)NN=C1C[C@@H](O)[C@@H](O)[C@@H]2[C@@H]3C(=O)N(Cc4ccccc4)C(=O)[C@@H]3CC[C@@H]12` yielded a composite z-score of -0.118.
With `COC(=O)C1=C(C)N(Cc2ccccc2)[C@]23O[C@](C(=O)OC)(C(=O)N2[C@@H]1c1ccccc1)[C@H]1CCCC(=O)[C@H]13` the composite z-score was -0.035 and 0.215.
`C#CCCCON=C1C[C@@H](O)[C@@H](O)[C@@H]2[C@@H]3C(=O)N(C4CCCCC4)C(=O)[C@@H]3CC[C@H]12` gave a composite z-score of 0.498.
For `C=C[C@@H](OC)[C@H](O)c1ccc(OC)c(O)c1`, the composite z-score was -0.294 and -1.03.
`CC(C)=NOCc1ccc(-c2cn([C@@H]3COC[C@H]3O)nn2)cc1` was tested, and the composite z-score was -0.115.
`CO[C@@H]1C=CCC(=O)N2CCC[C@H]2C(=O)OC[C@H](C)C(=O)OC[C@H]1C` showed a composite z-score of 0.0548.
For `CCCCCN1CC=CC23O[C@@H]4C=CCCOC(=O)C4[C@H]2C(=O)N(C(C)CO)[C@@H]3C1=O` (stereo partly drawn), the composite z-score was -0.0918 and 0.206.
With `COC(=O)[C@@]1(Cc2ccc(OC)cc2)[C@H]2c3cc(C(=O)N(C)C)n(Cc4ccc(O)c(OC)c4)c3C[C@H]2CN1C(=O)c1ccccc1` the composite z-score was 0.529 and 0.379.
`C=CCN(Cc1ccccc1)C(=O)C(c1cccs1)N(C(=O)/C=C\C(=O)O)c1ccc(CCO)cc1` (stereo not drawn) was tested, and the composite z-score was -0.411 and -0.574.
Compound `CCN1C(=O)[C@H]2[C@H]3[C@H](O)[C@H](O)CC(=NOC)[C@@H]3CC[C@H]2C1=O` has a composite z-score of -0.384.
With `C[N+](C)(C)CCCCNC(=O)[C@@H]1C[C@@H]2C(=O)N[C@@H](CCCC[N+](C)(C)C)C(=O)N2[C@@H]1c1cccc(OCCO)c1` the composite z-score was -0.791 and -0.306.
`CO[C@H]1COC(=O)CC=C[C@H](C)[C@H](OC)COC(=O)[C@@H](C)COC(=O)CC=C[C@@H]1C` was tested, and the composite z-score was 0.445 and -0.105.
`Cc1cc2c(nc1C)CCCN2CC(O)CN1CCCc2nc(-c3ccc(Br)cc3)ccc21` (stereo not drawn) was tested, and the composite z-score was 1.08 and 1.26.
For `COC(=O)C1=C(C)N(Cc2ccccc2)C2=C(C(=O)c3ccccc3)[C@H](c3ccccc3)[C@@](O)(C(=O)OC)C(=O)N2[C@@H]1c1ccccc1`, the composite z-score was 0.0825 and 1.11.
`C#CCN1C(/C=C/c2ccccc2)C(=O)OC[C@H]1c1ccccc1` (stereo partly drawn) was tested, and the composite z-score was 0.0124 and 0.142.
With `COC(=O)[C@@]1(Cc2ccccc2)[C@H]2c3cc(C(=O)N(C)C)n(Cc4ccc(C)c(F)c4F)c3C[C@H]2CN1C(=O)c1ccccc1` the composite z-score was 0.73 and 1.04.
For `CCOC(=O)[C@@H]1CC2O[C@]23C[C@@H]1C(=O)N1CCC[C@@H]1[C@H]3O[Si](C)(C)C(C)(C)C` (stereo partly drawn), the composite z-score was 0.623 and 0.0915.
`C=CCN(CCCCC)C(=O)C(c1cccs1)N(C(=O)/C=C\C(=O)O)c1ccc(CCO)cc1` (stereo not drawn) was tested, and the composite z-score was -0.279 and -0.0021.
With `CC(CO)N1C(=O)[C@@H]2C3C(=O)OCCC=C[C@H]3OC23C=CCN(c2ccc4ccccc4c2)C(=O)[C@@H]13` (stereo partly drawn) the composite z-score was -0.192 and 0.525.
